Compounds with a hit are over-represented: about 17% of the library has one in this group of screens.
DT40 TDP1 CPT – qHTS for Inhibitors of human tyrosyl-DNA phosphodiesterase 1 (TDP1): qHTS in cells in presence of CPT; chicken DT40 Tdp1-/-;hTDP1 cells + 20 nM CPT, ATP luminescence, 48 h; 420,000 compounds, 12% hits; Potency, µM (titrated, usually from 46.2 µM), hits mostly inhibitors; note: nearly all actives have a fitted effect of over 55% in size
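Cell growth measured by CellTiter-Glo luminescence after a minimum 48 h, 37 C compound exposure with 20 nM CPT in Tdp1-knockout DT40 cells stably expressing hTDP1, seeded 400/well; qHTS titration format.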
TDP1 cell noCPT – qHTS for Inhibitors of human tyrosyl-DNA phosphodiesterase 1 (TDP1): qHTS in cells in absence of CPT | DT40 Tdp1-/- hTDP1 cells, no CPT, ATP luminescence, 48 h | Potency, µM (titrated, usually from 46.2 µM), usual class: inhibitors | 420,000 compounds, 15% hits | AID 686978, 2013; note: nearly all actives have a fitted effect of over 55% in size
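Compound effects on proliferation are scored in DT40 Tdp1-/-;hTDP1 cells in the absence of CPT. ATP levels (CellTiter-Glo luminescence) are recorded after a ≥48 hr, 37 °C incubation.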
ClpP mod – qHTS Assay for Activators of ClpP; 340,000 compounds, 1.9% hits; purified B. subtilis ClpP, FRET peptide cleavage, 20 min; ATP-dependent Clp protease proteolytic subunit (Bacillus subtilis (strain 168)), P80244; Potency, µM (highest dose often 57.5 µM); active = well fitted falling curve with a large enough effect; inconclusive = small, poorly fitted or top-dose-only effect; inactive = no such curve, though single readings can be large or run the other way; note: the source files actives as falling curves though it sought activators and does not explain the sign; nearly all actives have a fitted effect of over 65% in size
Target sequence (P80244 whole entry, looked up): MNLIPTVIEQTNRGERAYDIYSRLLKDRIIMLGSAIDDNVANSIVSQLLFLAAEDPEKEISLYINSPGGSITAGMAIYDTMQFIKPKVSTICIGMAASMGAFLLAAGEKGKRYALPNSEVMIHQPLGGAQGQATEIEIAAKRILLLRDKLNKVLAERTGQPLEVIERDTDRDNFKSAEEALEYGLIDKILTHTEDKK
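FRET quenching reversal measured ClpP activation: 10 microg/mL B. subtilis ClpP at pH 8 with the FRET-FV decapeptide, read at 430 nm after 320 nm excitation. The 20-min minus 0-min signal was scaled between DMSO/no-enzyme wells and ADEP (5.8 microM final).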
TDP1 inh – qHTS Assay for Inhibitors of Tyrosyl-DNA Phosphodiesterase (TDP1); Tyrosyl-DNA phosphodiesterase 1 (Homo sapiens), Q9NUW8; recombinant TDP1, AlphaScreen DNA substrate cleavage; Potency, µM (titrated, usually from 130 µM), actives largely listed as inhibitors; 350,000 compounds, 0.28% hits; note: nearly all actives have a fitted effect of over 40% in size
Target sequence (Q9NUW8 whole entry, looked up): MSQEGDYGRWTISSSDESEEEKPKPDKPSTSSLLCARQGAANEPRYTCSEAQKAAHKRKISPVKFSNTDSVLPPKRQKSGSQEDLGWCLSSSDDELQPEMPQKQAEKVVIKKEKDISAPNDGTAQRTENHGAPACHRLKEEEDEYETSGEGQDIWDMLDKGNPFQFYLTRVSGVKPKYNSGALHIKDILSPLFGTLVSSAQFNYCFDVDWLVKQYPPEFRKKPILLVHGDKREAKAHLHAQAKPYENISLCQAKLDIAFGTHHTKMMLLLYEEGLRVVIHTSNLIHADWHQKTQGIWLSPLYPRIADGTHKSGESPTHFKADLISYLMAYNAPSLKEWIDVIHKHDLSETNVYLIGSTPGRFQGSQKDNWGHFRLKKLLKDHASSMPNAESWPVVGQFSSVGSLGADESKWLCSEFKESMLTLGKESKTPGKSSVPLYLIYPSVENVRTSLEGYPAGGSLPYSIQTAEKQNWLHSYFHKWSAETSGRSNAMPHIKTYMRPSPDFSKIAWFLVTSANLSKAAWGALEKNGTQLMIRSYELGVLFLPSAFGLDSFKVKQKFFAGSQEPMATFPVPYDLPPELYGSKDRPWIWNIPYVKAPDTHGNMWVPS
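Signal: AlphaScreen proximity between streptavidin donor and anti-FITC acceptor beads on intact substrate. Reaction: Tdp1 1 nM, substrate 15 nM final, 5 min RT after 15 min compound preincubation.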
Large screens that a line does not name were inactive. Unless noted, calls come from the whole dose curve; as a rule, active = well fitted curve in the direction sought with a large enough effect; inconclusive = small, poorly fitted or top-dose-only effect, or another doubt; inactive = no such curve, though single readings can be large; an effect the other way counts as inactive or inconclusive.

Cc1cc(C)n(-c2nc3ccccc3c(=O)n2OCC#N)n1	DT40 TDP1 CPT 0.65µM, TDP1 cell noCPT 0.65µM (no result: ClpP mod, TDP1 inh)
CCC(C)(C)C1CCc2[nH]nc(C(=O)NCc3ccc(Cl)cc3)c2C1 (centres undefined)	DT40 TDP1 CPT inconclusive, TDP1 cell noCPT inconclusive
COc1ccc(-c2ccc(/C=C(\NC(=O)c3ccccc3)C(=O)N3CCOCC3)o2)cc1	DT40 TDP1 CPT 14.6µM, TDP1 cell noCPT 20.6µM
COc1ccc(CN2C[C@H](Sc3nc4ccccc4[nH]3)C[C@H]2C(=O)N2CCCN(C)CC2)cc1C	none (no result: ClpP mod, TDP1 inh)
Cc1ccc(-c2cc3nccc(-c4cc([N+](=O)[O-])ccc4O)n3n2)cc1	DT40 TDP1 CPT 23.1µM, TDP1 cell noCPT 23.1µM
CC(NC(=O)c1ccc(NC(=O)CC2SC(N3CCCC3)=NC2=O)cc1)c1ccc(F)cc1 (centres undefined)	none
COc1cc(C(=O)Nc2cc3c4c(c2)CC(=O)N4CCC3)cc(OC)c1OC	ClpP mod 16µM
C=CCn1c(C)c(C(C)=O)c(N2CCN(C(c3ccccc3)c3ccccc3)CC2)nc1=S	DT40 TDP1 CPT inconclusive, TDP1 cell noCPT 23µM (no result: ClpP mod)
COc1ccc(C2/C=C\CN(C(=O)OCc3ccccc3)CC(=O)N2Cc2ccc(F)cc2)cc1 (centres undefined)	DT40 TDP1 CPT inconclusive, TDP1 cell noCPT inconclusive
CCOC(=O)C1(Cc2ccccc2C)CCCN(C(=O)c2ccoc2)C1 (centres undefined)	TDP1 cell noCPT inconclusive
Cc1cc2oc(=O)cc(-c3ccccc3)c2c(C)c1-c1cccc(N)c1	none (no result: DT40 TDP1 CPT, TDP1 cell noCPT, ClpP mod)
Nc1ccc2oc(Cc3ccc(Cl)cc3)nc2c1	DT40 TDP1 CPT inconclusive, TDP1 cell noCPT inconclusive
CCOCCCn1c(=N)c(C(=O)NCC2CCCO2)cc2c(=O)n3cc(C)ccc3nc21 (centres undefined)	none (no result: TDP1 inh)
Cc1ccc(N(C)S(=O)(=O)c2c(C)noc2/C=C/N(C)C)cc1	DT40 TDP1 CPT 18µM, TDP1 cell noCPT inconclusive
COc1ccc(/C=C2\CCCc3c2nc2ccc(C)cc2c3C(=O)O)cc1O	none (no result: ClpP mod)
Cc1ccc(Cl)cc1NC(=O)CN1C(=O)C(C)(C)c2cc(S(=O)(=O)N3CCCCC3)ccc21	DT40 TDP1 CPT inconclusive, TDP1 cell noCPT 23µM
Cc1ccccc1-c1cncnc1NCCN1CCOCC1	DT40 TDP1 CPT 2.91µM, TDP1 cell noCPT 3.26µM, TDP1 inh 35.5µM (no result: ClpP mod)
CC(=O)c1c(OCC(=O)O)ccc2c(C)cc(=O)oc12	ClpP mod inconclusive
COc1cccc(NC(=O)CN(C)C(=O)Cc2cccc3ccccc23)c1	none
Cc1ccc(NC(=O)C2CCN(S(=O)(=O)c3ccc4c(c3)NC(=O)C(C)S4)CC2)c(Cl)c1 (centres undefined)	DT40 TDP1 CPT 13µM, TDP1 cell noCPT 21µM
CCOC(=O)c1cc(-c2ccccc2)n(CCC(=O)Nc2ccc(OC)c(Cl)c2)c1C	DT40 TDP1 CPT 16µM, TDP1 cell noCPT 16µM
C[C@@H]1Nc2ccc(Cl)cc2S(=O)(=O)N1	none (no result: ClpP mod)
Cc1noc(C)c1COc1ccccc1C(=O)N1CCN(S(=O)(=O)c2ccc(C(C)C)cc2)CC1	DT40 TDP1 CPT inconclusive, TDP1 cell noCPT 16.4µM (no result: TDP1 inh)
Cc1ccc(-n2c(C)cc(/C=N/NC(=O)Cn3c4ccccc4c(=O)c4ccccc43)c2C)cc1	DT40 TDP1 CPT inconclusive, TDP1 cell noCPT inconclusive (no result: ClpP mod)
CC(C)C(c1nnnn1Cc1ccc(F)cc1)N1CCN(Cc2ccc3c(c2)OCO3)CC1 (centres undefined)	DT40 TDP1 CPT inconclusive, TDP1 cell noCPT inconclusive
Cc1cc(NC(=O)CCc2ccc(S(=O)(=O)N3CCOCC3)cc2)n(-c2ccccc2)n1	DT40 TDP1 CPT 11.6µM, TDP1 cell noCPT 8.2µM
COc1ccc(C2=CC(=O)C[C@H](COCc3ccccc3)N(C(=O)OC(C)(C)C)O2)cc1	DT40 TDP1 CPT inconclusive, TDP1 cell noCPT 18µM (no result: TDP1 inh)
CCCC1C(=O)N(c2ccccc2)C1c1ccccc1 (centres undefined)	none
COc1cc(-c2nc(-c3ccccc3)c(-c3cc([N+](=O)[O-])ccc3C)[nH]2)cc(OC)c1OC	DT40 TDP1 CPT 18µM, TDP1 cell noCPT 16µM
O=C(N/N=C/c1ccccc1Cl)c1n[nH]c2c1CCCC2	TDP1 cell noCPT inconclusive
Cc1cc(C)c2c(=O)cc(C(=O)Nc3ccc(S(=O)(=O)N(C)Cc4ccccc4)cc3)oc2c1	DT40 TDP1 CPT 5.8µM, TDP1 cell noCPT inconclusive
Cc1ccc(-c2onc3ccc(C=O)cc23)cc1	DT40 TDP1 CPT 16.4µM, TDP1 cell noCPT 18.4µM, ClpP mod inconclusive
Cc1ccc(C)c(NC(=S)c2nc3ccccc3s2)c1	DT40 TDP1 CPT 26µM, TDP1 cell noCPT inconclusive
O=C(CN1C(=O)/C(=C\c2cccc(Br)c2)Oc2ccccc21)NCCCN1CCOCC1	DT40 TDP1 CPT inconclusive, TDP1 cell noCPT 18.4µM
CC(C)(C)C(=O)Nc1ccc(C(=O)COC(=O)c2ccccn2)cc1	none
COc1cc(-c2cc(-c3ccccc3)nc(SCC(=O)Nc3nccs3)c2C#N)cc(OC)c1OC	DT40 TDP1 CPT inconclusive, ClpP mod 25.1µM
COc1cc(C(=O)Oc2cccc(C=O)c2)cc(OC)c1OC	DT40 TDP1 CPT 25.9µM, TDP1 cell noCPT inconclusive
CC(=O)Nc1ccc(S(=O)(=O)N2C(C)CCCC2C)cc1 (centres undefined)	DT40 TDP1 CPT inconclusive, TDP1 cell noCPT inconclusive (no result: TDP1 inh)
COc1ccc(C)cc1N(C)C(=O)Cc1c(C(=O)O)n(C)c2ccccc12	TDP1 cell noCPT 5.17µM (no result: TDP1 inh)
Cc1cc(-c2ccccc2)nc2oc(C(=O)NN)c(N)c12	DT40 TDP1 CPT inconclusive, TDP1 cell noCPT inconclusive (no result: ClpP mod)
O=C(COC(=O)C12CC3CC(CC(O)(C3)C1)C2)NCCc1ccc(Cl)cc1	none
COc1ccc(NS(=O)(=O)c2cc(NC(=O)c3cncc(Br)c3)ccc2OC)cc1	DT40 TDP1 CPT inconclusive, TDP1 cell noCPT inconclusive, ClpP mod 28.2µM
CC(=O)Nc1ccc(S(=O)(=O)NC2=NCN(C(C)C)CN2)cc1	none
COc1ccc(/C=C/C(=O)Nc2ccc(-c3nnc4n3CCCCC4)cc2)c(OC)c1	DT40 TDP1 CPT 9.2µM, TDP1 cell noCPT 2.3µM
CCc1ccc(S(=O)(=O)NC(=S)NC2CCCCC2)cc1	none (no result: ClpP mod)
OC(COCCOc1ccc(Br)cc1)CN1CCN(Cc2ccccc2)CC1 (centres undefined)	DT40 TDP1 CPT inconclusive, TDP1 cell noCPT 23µM
O=C1CC(C(=O)N2CCN(c3ccccn3)CC2)CN1Cc1ccccc1Cl (centres undefined)	ClpP mod 32µM (no result: TDP1 inh)

Source: PubChem
